High-throughput results (PubChem)
An excerpt weighted towards active compounds, which were near 11% of everything screened.
NIH3T3 tox – Cytotoxic Profiling in NIH 3T3 Cell Line of Diverse Libraries Using Quantitative High-Throughput Screening; NIH 3T3 viability, CellTiter-Glo ATP luminescence, 48-72 h; 94,000 compounds, 4.3% hits; Potency, µM (doses to about 96.7 µM), for inactives: at the highest dose activity change, negative = cytotoxicity, usual class: inhibitors; further: nearly all actives have a fitted effect of over 55% in size
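Cytotoxicity is measured as loss of cellular ATP: NIH 3T3 cells (400/well) are exposed to compound for 48 or 72 hr at 37 °C, then CellTiter-Glo luminescence is imaged after 10 min at room temperature.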
FLuc inh – Firefly luciferase inhibition profiling of diverse chemical library using quantitative high-throughput screening; purified P. pyralis luciferase, luminescence, biochemical; 76,000 compounds, 2.5% hits; Potency, µM (titrated, usually from 115 µM), hits mostly inhibitors; Luciferin 4-monooxygenase (Photinus pyralis), P08659; further: nearly all actives have a fitted effect of over 65% in size
Target sequence (P08659 whole entry, looked up): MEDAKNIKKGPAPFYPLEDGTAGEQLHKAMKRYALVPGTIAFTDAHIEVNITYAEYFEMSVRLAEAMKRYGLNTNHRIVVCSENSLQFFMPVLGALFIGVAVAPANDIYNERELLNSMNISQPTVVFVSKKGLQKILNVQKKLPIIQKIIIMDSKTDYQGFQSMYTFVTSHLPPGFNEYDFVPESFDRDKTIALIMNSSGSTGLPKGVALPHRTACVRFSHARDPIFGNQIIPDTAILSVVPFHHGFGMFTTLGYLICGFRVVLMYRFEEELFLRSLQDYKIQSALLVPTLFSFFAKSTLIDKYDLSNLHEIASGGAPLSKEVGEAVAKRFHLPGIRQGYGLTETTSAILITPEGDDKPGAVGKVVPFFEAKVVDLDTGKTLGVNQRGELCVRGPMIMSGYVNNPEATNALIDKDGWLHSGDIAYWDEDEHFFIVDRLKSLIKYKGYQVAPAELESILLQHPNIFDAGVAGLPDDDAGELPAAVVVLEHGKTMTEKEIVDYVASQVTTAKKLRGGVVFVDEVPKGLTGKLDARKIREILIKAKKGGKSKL
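Biochemical qHTS: compound (6-point titration) added to 10uM D-luciferin plus 10uM ATP in Tris acetate pH 7.5 buffer with Mg, Tween-20 and BSA, then purified enzyme at 10nM; light output imaged.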
HEK cytotox – Cytotoxic Profiling in HEK 293 Cell Line of Diverse Libraries Using Quantitative High-Throughput Screening; HEK 293 viability, ATP luminescence (CellTiter-Glo), 48-72 h; Potency, µM (series often up to 115 µM), inactives show at the highest dose activity change, negative = cytotoxicity, most hits filed as inhibitors; 94,000 compounds, 6.6% hits; AID 1345083, 2018; further: nearly all actives have a fitted effect of over 60% in size
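qHTS cytotoxicity; HEK 293, 250 cells/well; compound pinned; 48 or 72 hr, 37 degree Celsius, 5% CO2, 95% humidity; CellTiter-Glo, 10 min RT; luminescence (ATP).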
hNpr1 antagonist – Natriuretic polypeptide receptor (hNpr1) antagonism - Primary qHTS; Atrial natriuretic peptide receptor 1 (Homo sapiens), P16066; HEK293 hNpr1 GloSensor cGMP, ANP-stimulated luminescence; Potency, µM (titrated, usually from 46.3 µM), for inactives: at the top dose activity change, negative = inhibition, most hits filed as inhibitors; 76,000 compounds, 1.6% hits; calls by dose curve; further: nearly all actives have a fitted effect of over 60% in size
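Compound pre-incubated 30 min at room temperature on GloSensor-loaded HEK293 cells stably carrying hNpr1 and the pGS-40F cGMP biosensor. Stimulation uses hNppA at 0.1 nM final; luminescence is taken at baseline and 20 min post-agonist.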
* = called active by the depositor; i = inactive; ? = inconclusive; · = no result given; [ ] = another dose, or the depositor's remark. Unless noted, the call rests on the fitted dose curve; in most records, active means well fitted curve in the direction sought with a large enough effect; inconclusive means small, poorly fitted or top-dose-only effect, or another doubt; inactive means no such curve, though single readings can be large; an effect the other way counts as inactive or inconclusive. On the % scale 0 is the no-effect control and ±100 the full control effect; potency means the concentration at half of the fitted maximal effect.

SMILES	NIH3T3 tox	FLuc inh	HEK cytotox	hNpr1 antagonist
COc1cccc(CN2C(=O)OC3(CCN(Cc4c[nH]c5ccccc45)CC3)C2(C)c2cccnc2)c1 (stereo unspecified)	31.6µM*	i	?	-0.6%
CC(=O)N1CCC(c2nnc3n2C(C(=O)NCc2ccc(F)cc2)CC3)CC1 (stereo unspecified)	-22.7%	·	-16.2%	·
O=C(Cc1cccc(Cl)c1)N1CCCC(C(=O)N2CCC(N3CCOC3=O)CC2)C1 (stereo unspecified)	4.2%	·	i	·
COC(=O)[C@@H]1Cc2c([nH]c3ccccc23)[C@H]2C[C@@H](N3CCCCC3)C[C@@H](c3ccccc3F)N21	?	i	22.4µM*	1.5%
O=C(Nc1cccc(Cl)c1)c1nc2sccn2c1-c1ccc(F)cc1	-29.8%[138 µM]	·	?	·
COc1cccc(N2C(=O)NC(=NC3CCCCC3)C23CCN([S+](=O)([O-])c2cccc(OC)c2)C3)c1 (stereo unspecified)	-18.4%	i	-10.2%	13.8%
COCCOC1CCN(C(=O)c2cc(C)n(CCOC)c2C)CC1	-8.5%	20µM*	-8.7%	0.5%
Cn1cc(CN2CCN(C(=O)c3ccoc3)CC2)ccc1=O	i	i	3.9%	-2.9%
C#CCNC(=O)c1nc(-c2cccnc2)c2ccccn12	89.1µM*	i	-22.9%[172 µM]	0.0%[70.6 µM]
Cc1cc(C)cc(NC(=O)c2ccc3c(c2)N(C)C2CCCCCN2C3=O)c1 (stereo unspecified)	-25.0%	i	?	0.0%
Cc1nn(-c2ccccc2[N+](=O)[O-])c(C)c1[C@@H]1C=C[C@@H](NCc2ccc(C(C)C)cc2)C1	?	i	20µM*	?
CCCn1cc(-c2ccncc2)cc1C(=O)N1CCN(c2ccccn2)CC1	?	i	?	?
O=C(C[C@H]1NC(=O)c2ccccc2NC1=O)Nc1ccncc1	i	i	-4.3%	3.7%
Cn1nc2n(c1=O)CCN(S(=O)(=O)c1ccccc1C(F)(F)F)CC2	-13.4%	i	-12.6%	-1.1%
COCCc1noc(-c2ccccc2OC2CN(C(=O)c3ccccc3OC)C2)n1	2.6%	i	-2.0%	4.2%
O=C(Nc1ccccc1F)C1c2ccccc2C(=O)N(Cc2ccccc2)C12CCCC2 (stereo unspecified)	?	i	?	4.2%
O=C(NCc1cccc(Br)c1)c1noc(-c2ccc(F)cc2)n1	31.6µM*	?	25.1µM*	-0.7%
CCn1nccc1C(=O)N1CCCC(n2cc(-c3nc(-c4ccccc4)no3)nn2)C1 (stereo unspecified)	-28.7%	?	?	12.6µM*
COCC1CN(C2CCC2)CC12CCN(C(=O)C1(c3ccccc3)CC1)CC2 (stereo unspecified)	?	i	31.6µM*	-27.5%
CC(=O)N(C1CC1)C1CCOC2(CCN(C(=O)c3ccsc3)CC2)C1 (stereo unspecified)	-19.9%	·	-14.8%	·
COc1ccnc(-c2nnc3ccc(N(C)CCN(C)C)nn23)c1	100µM*	i	1.7%[172 µM]	1.2%[70.6 µM]
COc1cccc(CNC(=O)C2CCN(c3nccc(Nc4ccccc4OC)n3)CC2)c1	39.8µM*	·	?	·
O=C(c1ccccc1)N1CCN(C(=O)c2nc3cccnc3n(C3CCCC3)c2=O)CC1	-11.0%	·	-2.1%	·
COc1ccccc1-c1nnc([C@H]2CCN(Cc3ccccn3)C2)o1	35.5µM*	i	?	-4.5%[70.6 µM]
CC(C)NC(=O)c1nc(-c2ccc(Cl)nc2)c2ccccn12	35.5µM*	·	?	·
SMILES	NIH3T3 tox	FLuc inh	HEK cytotox	hNpr1 antagonist
COc1ccc2nc3n(c2c1)[C@@H](CNCC(C)(C)C)COC3	31.6µM*	i	?	2.8%[70.6 µM]
CCOc1cc(-c2noc(-c3ncn4c3COC(c3ccc(F)cc3)C4)n2)ccc1OC (stereo unspecified)	25.1µM*	i	22.4µM*	-2.1%
Cc1cccc(-c2cccc(CN3CCC(N[S+](=O)([O-])c4ccccc4)CC3)c2)c1	25.1µM*	·	28.2µM*	·
CC(C)Oc1cccc(-c2nc(C(=O)Nc3ccc(F)cc3)cs2)c1	?	?	?	-18.8%
O=C(c1cc2c(s1)CCC(C(=O)N1CCN(C3CCCCC3)CC1)C2)N1CCCCC1 (stereo unspecified)	?	i	?	1.9%
CCn1ccnc1CN(C)Cc1cn(C)nc1-c1ccc(Oc2ccccc2)cc1	?	i	39.8µM*	-7.6%
O=C(C1CCC1)N1CCC(Oc2cccc(F)c2)C1 (stereo unspecified)	-1.0%	i	-2.8%	3.1%
CCN1CCN(C(=O)c2cc(-c3cccc(C(F)(F)F)c3)nc3c2cnn3C)CC1	31.6µM*	·	?	·
Cc1noc2c(-c3ccc(N4CCOCC4)cc3)cc(-c3ccccc3)nc12	?	i	?	2.7%[70.6 µM]
Cc1cc(=O)n(CC(=O)Nc2ccc(C)c(C)c2)c(N2CCC(C)CC2)n1	?	i	?	-30.5%
Cc1cc2cc(-c3c(C)noc3C)nc(N3CCN(c4ccccn4)CC3)c2o1	28.2µM*	i	12.6µM*	-8.8%[70.6 µM]
O=C(NCc1ccccc1)c1ccc2nnc(-c3cccc(C(F)(F)F)c3)n2c1	?	·	35.5µM*	·
CCOc1ccc(C(=O)N2CCC(Cc3nc(-c4cnccn4)no3)CC2)cc1	?	i	-26.6%	-7.7%
CCOC(=O)C1=C(C)N=C2SC=C(CC(=O)Nc3cccc(OC)c3)N2C1c1cccc(OC)c1 (stereo unspecified)	?	i	?	-23.6%
Cc1ccccc1CCN1CCC(CN(C(=O)c2cnn(C(C)C)c2)C2CCCC2)CC1	?	i	?	-8.8%
COCCOC1CCOC2(CCN(C(=O)CCCc3ccccc3)CC2)C1 (stereo unspecified)	-15.2%	28.2µM*	?	-10.8%
COc1ccc2[nH]cc(CCNC(=O)C3Cn4cccc4C(=O)N3Cc3ccccc3)c2c1 (stereo unspecified)	-21.3%	i	-13.7%	-13.1%
Cc1noc(C)c1[S+](=O)([O-])N1CCCC2(CC(c3cccc(C(F)(F)F)c3)=NO2)C1 (stereo unspecified)	-13.3%	i	35.5µM*	-15.1%
